The list is not random: actives were taken first. Their share in the collection is about 1.6%.
OPRM1-OPRD1 ag = agonists of OPRM1-OPRD1 heterodimerization, primary screen, cell-based, luminescence. Mu-type opioid receptor (Homo sapiens) + Delta-type opioid receptor (Homo sapiens), …. cells. activation, % at 9.3 µM. hit rate 0.3% among 340,000; in the data active means activation above about 18%;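 further: 0% = vehicle-treated cells and 100% = reference agonist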
MOR-DOR inv ag = inverse agonists of MOR-DOR heterodimerization, primary screen, cell-based, luminescence; inhibition, % at 9.3 µM; cell-based MOR-DOR heterodimer luminescence, inverse agonism; AID 504357, 2011; hit rate 0.21% among 340,000; in the data active means inhibition above about 22%, passing the limit was not always enough;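 further: 0% = cells with DMSO and 100% = wells without cells with DMSO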
HTR5A inv ctr = HTR5A inverse agonists in luminescence cell assay, primary screen, counter-screen for OPRM1-OPRD1 heterodimer inverse agonist project, full-deck HTS | HTR5A cell line, inverse agonism | inhibition, % at 9.3 µM | hit rate 0.083% among 340,000; in the data active means inhibition mostly above about 23%, no sharp cut-off; inactive means mostly below about 18%;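 further: 0% = cells with DMSO and 100% = no-cell wells with DMSO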
m5-HT2A agonist = mouse Htr2a agonists via beta-arrestin recruitment, primary screen, cell-based, luminescence; 5-hydroxytryptamine receptor 2A (Mus musculus), P35363; CHO-K1 mHTR2A beta-arrestin complementation; percent of 30 µM serotonin response; activation, % at 7.6 µM; hit rate 0.66% among 360,000;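 active means activation above a run cutoff, the mean activation of all tested compounds plus 3 SD, cut at about 14% in these data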;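 further: 0% = plate median of compound wells and 100% = 30 µM serotonin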
Target sequence (P35363 whole entry, looked up): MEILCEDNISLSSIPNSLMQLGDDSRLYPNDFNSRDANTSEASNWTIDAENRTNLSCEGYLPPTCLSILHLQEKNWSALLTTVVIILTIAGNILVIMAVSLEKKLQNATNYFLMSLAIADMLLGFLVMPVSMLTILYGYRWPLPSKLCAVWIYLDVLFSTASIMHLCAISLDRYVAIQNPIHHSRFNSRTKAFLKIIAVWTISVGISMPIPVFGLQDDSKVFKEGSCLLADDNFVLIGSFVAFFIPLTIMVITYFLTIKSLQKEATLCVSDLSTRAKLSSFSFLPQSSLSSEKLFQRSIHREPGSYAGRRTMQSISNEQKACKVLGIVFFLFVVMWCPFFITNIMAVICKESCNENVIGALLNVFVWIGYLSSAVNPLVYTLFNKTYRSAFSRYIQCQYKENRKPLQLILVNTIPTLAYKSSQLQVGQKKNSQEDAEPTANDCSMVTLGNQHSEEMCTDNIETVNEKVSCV
HTR5A ag ctr = HTR5A agonists in luminescence cell assay, primary screen, counter-screen for OPRM1-OPRD1 heterodimer agonist project, full-deck HTS. cell-based. activation, % at 9.3 µM. hit rate 0.61% among 340,000; in the data active means activation mostly above about 9.5%, no sharp cut-off; inactive means mostly below about 7.6%;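 further: 0% = cells with vehicle only and 100% = reference agonist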
MOR ag counter = OPRM1 agonists via beta-arrestin recruitment, confirmation, counter-screen for mouse HTR2A agonist project, cell-based, luminescence, single concentration; shares compounds with m5-HT2A agonist; U2OS OPRM1 beta-arrestin PathHunter; DMSO 0%, DAMGO 9.3 µM 100%; activation, % at 9.3 µM; hit rate 5.3% among 2,300; AID 624380, 2012;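 active means mean activation above the mean of DMSO-only wells plus 3 SD, cut at about 0.5% in these data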
m5-HT2A ag conf = mouse HTR2A agonists, beta-arrestin recruitment, confirmation, cell-based, luminescence, CHO-K1 PathHunter, triplicate | hit rate 19% among 2,300 | activation, % at 7.6 µM | DMSO 0%, 30 µM serotonin 100% | AID 624381, 2012 | shares compounds with m5-HT2A agonist;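 active means mean activation across triplicates above the hit threshold derived in the original primary screen, cut at about 15% in these data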
Starred values were filed as active, the others as inactive; nt = no result shown.

SMILES | OPRM1-OPRD1 ag | MOR-DOR inv ag | HTR5A inv ctr | m5-HT2A agonist | HTR5A ag ctr | MOR ag counter | m5-HT2A ag conf
CCOCCn1c(CN2CCN(CC)CC2)nc2c1c(=O)n(C)c(=O)n2C | 1.5 | -8.9 | -19.1 | 48.3* | 4.5 | -0.5 | -0.6
COc1ccc2c(=O)cc(-c3ccccc3)n(C)c2c1 | -1.5 | 8.8 | 12.1 | -1.1 | -1.4 | nt | nt
N#Cc1ccc(OCC(=O)N2CCCC2=O)cc1 | -3.1 | 12.0 | -12.9 | 15.2* | 5.2 | 0.7* | 2.1
O=c1[nH]c(Cc2ccccc2Cl)nc2ccccc12 | -4.3 | 21.7 | -13.3 | 2.5 | 4.9 | nt | nt
Cc1cc(C)n2nc(C(=O)N/N=C/c3c4ccccc4cc4ccccc34)nc2n1 | -1.3 | 6.1 | 6.8 | -5.4 | 2.9 | nt | nt
C(=N\N1CCN(Cc2ccccc2)CC1)/c1ccccc1 | -1.2 | 5.9 | 5.1 | -8.0 | 7.6 | nt | nt
CCN(CC)CCN(C(=O)c1ccc(Br)s1)c1nc2cc3c(cc2s1)OCCO3 | 2.7 | -13.6 | -16.8 | -1.4 | 2.2 | nt | nt
C=C(C)C1CC=C(CN2CCC(C(=O)OCC)CC2)CC1 (stereo not drawn) | 6.8 | -37.1 | -7.4 | 17.8* | 5.8 | -0.2 | 26.1*
O=C(O)/C=C/C(=O)N1CCN(c2cccc(Cl)c2)CC1 | -1.5 | 7.9 | -17.3 | 30.7* | 6.0 | -0.7 | 3.8
COc1ccc2c(c1)Cc1sc(NC(=O)c3ccco3)nc1-2 | 0.5 | -3.2 | -13.1 | 8.2 | 2.4 | nt | nt
COc1cc(OC)cc(C(=O)NCC(=O)N2CCN(S(=O)(=O)c3ccccc3F)CC2)c1 | -4.8 | 18.5 | 5.2 | -1.7 | 0.7 | nt | nt
O=C(Cc1ccccc1)NCC(=O)OCC(=O)c1ccc([N+](=O)[O-])cc1 | -3.5 | 17.0 | 17.5 | -0.8 | 3.8 | nt | nt
COCC1CCCCN1C(=O)c1cc(COc2ccc3ncccc3c2)on1 (stereo not drawn) | 0.6 | -3.2 | -26.0 | 19.7* | 7.0 | -0.5 | 0.2
CC1Cc2ccccc2N1S(=O)(=O)c1cccc(C(=O)N2CC(=O)Nc3ccccc32)c1 (stereo not drawn) | -1.0 | 5.2 | -3.1 | -1.2 | 1.1 | nt | nt
O=C(Cn1cc(C(F)(F)F)ccc1=O)Nc1ccc2c(c1)OCO2 | nt | nt | nt | 17.1* | nt | -0.6 | -3.4
CCOc1ccc(C(C(=O)NC(C)(C)C)N(CCOC)C(=O)CCC(=O)Nc2nccs2)cc1 (stereo not drawn) | 0.8 | -6.4 | -12.6 | 4.3 | 1.2 | nt | nt
CCOC(=O)C1(C)CCCCCN1C(=O)c1ccc(OC)cc1 (stereo not drawn) | nt | nt | nt | 15.7* | nt | -0.7 | -3.9
O=Nc1c(O)n(Cc2ccccc2)c2ccccc12 | 0.6 | -3.2 | 5.6 | 0.8 | -2.0 | nt | nt
CNC(=O)N(C1=NCC(C)(C)S1)c1ccc(F)c(Cl)c1 | 1.2 | -7.4 | -12.1 | 4.5 | -5.0 | nt | nt
CC(C)(CC(=O)O)CC(=O)NCc1c(Cl)cccc1Sc1ccc(Cl)cc1 | nt | nt | nt | 15.5* | nt | -0.6 | -1.9
O=S1(=O)CC(N2CCN(Cc3ccccc3F)CC2)CN1Cc1cn(Cc2cccc(Cl)c2)nn1 (stereo not drawn) | nt | nt | nt | 14.9* | nt | -0.6 | 3.3
OC(COc1ccc(OCC(O)CN2CCCCC2)cc1)CN1CCCCC1 (stereo not drawn) | -2.5 | 12.5 | -2.9 | 16.8* | 0.8 | -0.7 | -4.1
CC1CN(S(=O)(=O)c2cccc(C(=O)NCCc3ccc(S(N)(=O)=O)cc3)c2)CC(C)O1 (stereo not drawn) | -1.2 | 6.4 | 15.7 | 0.1 | -4.4 | nt | nt
CCc1ccccc1NC(=O)N1CCc2ccccc21 | 0.5 | -2.9 | -5.1 | 16.5* | 4.7 | -0.5 | -4.1
CC(CCc1ccccc1)NC(=O)Cn1cccc1C(=O)c1ccccc1 (stereo not drawn) | -0.9 | 4.8 | 3.6 | -1.7 | 1.6 | nt | nt
SMILES | OPRM1-OPRD1 ag | MOR-DOR inv ag | HTR5A inv ctr | m5-HT2A agonist | HTR5A ag ctr | MOR ag counter | m5-HT2A ag conf
COc1ccccc1-c1ccc(SCc2ccc(C)cc2)nn1 | 0.4 | -2.2 | 2.5 | -3.6 | -0.9 | nt | nt
CC(C)C(NS(=O)(=O)c1cccc2nsnc12)C(=O)NC1CCCCC1C (stereo not drawn) | -2.4 | 12.2 | 10.0 | 5.7 | -1.3 | nt | nt
CC(C)C(=O)NC(NCC1CCCO1)C(Cl)(Cl)Cl (stereo not drawn) | 0.3 | -1.9 | -4.1 | 17.1* | 1.5 | -0.7 | -2.0
C/C(=C\C(=O)c1ccccc1)Nc1ccc(O)cc1 | 9.5 | -47.8 | -9.8 | 2.7 | -0.7 | nt | nt
O=C(NCC(c1cccs1)N1CCOCC1)c1ccc(Cl)c([N+](=O)[O-])c1 (stereo not drawn) | -0.6 | 3.4 | -24.5 | 3.0 | -1.6 | nt | nt
Cc1nc2ccc(S(=O)(=O)CCC(=O)NCc3ccc(Cl)cc3)cc2s1 | nt | nt | nt | 20.8* | nt | 0.2 | -0.6
c1ccc(N2CCN(c3nnc(Cc4cccnc4)c4ccccc34)CC2)nc1 | -2.7 | 14.2 | -13.6 | 17.2* | 4.2 | -0.5 | 3.4
COc1ccc(CC(=O)N/N=C/c2sccc2C)cc1 | -2.7 | 13.7 | -7.1 | -5.0 | 1.9 | nt | nt
CCCCn1c(N)c(N(CCC(C)C)C(=O)c2ccc([N+](=O)[O-])s2)c(=O)[nH]c1=O | 5.7 | -37.3 | -9.5 | 18.8* | 1.1 | -0.2 | -3.6
CCOC(=O)C1(CCOc2ccccc2)CCN(CCCn2cccn2)CC1 | -0.2 | 0.8 | -9.5 | 1.7 | 6.5 | nt | nt
CC(C)Oc1ccc(S(=O)(=O)N2CCOCC2)cc1NC(=O)CC1OC(=O)c2ccccc21 (stereo not drawn) | -1.4 | 7.6 | -3.5 | 16.5* | 1.4 | -0.2 | -0.4
CCOC(=O)c1ccc(NC(=O)Cn2nnc(-c3ccccc3)n2)cc1 | 8.6 | -48.7 | 0.7 | 20.6* | -3.4 | 0.2 | 2.5
N=c1sccn1CC(=O)NC(c1ccccc1)c1ccccc1 | 5.1 | -24.0 | -16.0 | -1.9 | 5.8 | nt | nt
Cc1cccc(C)c1NC(=O)c1cc(S(=O)(=O)N2CCc3ccccc32)cn1C | -1.5 | 8.9 | -19.6 | 20.8* | 6.4 | -0.4 | -2.8
Cc1ccccc1/C=N/NC(=O)c1sccc1C | -1.9 | 10.2 | -25.8 | -1.4 | 3.7 | nt | nt
